The source of these data is PubChem BioAssay (NCI).

Compounds without any hit were thinned out: in the full panel of roughly 83,000, 20% have a hit.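 Compound tested at a single concentration for 48 hours in 96-well plates; a percent growth value below 10 was scored as active.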 A number with no mark means an inactive call. Activity calls are given as the source filed them.

Holding throughout (assay): NCI-60 one-dose screen, 48 h (100 = growth as untreated, 0 = no growth, -100 = all killed)
Settings in all cases: 10 µM unless noted

In assay [1] the test system is DU-145 prostate.
Assay [2] concerns K-562 leukemia.
Assay [3] deals with MALME-3M melanoma.
The subject of assay [4] is MDA-MB-231 breast.
The subject of assay [5] is RXF 393 renal.
Assay [6] deals with SF-268 CNS.
In assay [7] the test system is SF-295 CNS.
Assay [8] has as its system SF-539 CNS.
The subject of assay [9] is UACC-257 melanoma.
Assay [10] has as its system M14 melanoma.
The subject of assay [11] is HCT-15 colon.
For assay [12], the system named is HT29 colon.
Assay [13] deals with SNB-75 CNS.
The test system of assay [14] is U251 CNS.
For assay [15], the system named is PC-3 prostate.
Assay [16] relates to SK-MEL-5 melanoma.
In assay [17] the test system is UACC-62 melanoma.
Assay [18] concerns LOX IMVI melanoma.
In assay [19] the test system is SK-MEL-28 melanoma.
The subject of assay [20] is SNB-19 CNS.

For `CC1=C(C)C(=O)C(Nc2ccc3c(c2)OCCO3)=C(Br)C1=O`, the growth in [1] was 107%; in assay [2], 4.46% (active); in [3] it was 122%; in assay [4], 88.3%; in [5], 100%; in assay [6], 97.8%. Further, the growth in assay [7] is 94.7%; in assay [8] it was 105%; in [9], 102%; in [10], 106%; in [11], 98.1%; in [12], 108%. Besides, the growth in [13] is 83.7%; in assay [14], 103%; in assay [15] it was 86%; in assay [16], 89.1%; in assay [17] it was 92.1%; in [18], 20.3%. In addition, in assay [19], the growth was 107%.

Turning to `O=C(N/N=C\c1ccc([N+](=O)[O-])cc1)c1ccc2nc(-c3ccc(Br)cc3)[nH]c2c1`, the growth is 28.2% in assay [1]; 2.69% (active) in assay [2]; 6.94% (active) in [3]; 62.4% in assay [4]; 11.5% in assay [5]; 44.7% in assay [6]. Further, the growth in [7] was 25.1%; in assay [8], 28.2%; in [9], 18.2%; in [10], 3.52% (active); in assay [11], 14.8%; in [12], -0.826% (active). Moreover, the growth is 56.4% in assay [13]; 41.6% in [20]; 4.44% (active) in [14]; 25% in [15]; 2.52% (active) in [16]; -52.9% (active) in [18]. Also, the growth in assay [19] is 36.8%.

Take `CC(Nc1ncnc2ccc(-c3cnc4cnccn34)cc12)c1ccccc1` (configuration not stated): the growth in assay [1] was 37.4%; in assay [2], 48.3%; in assay [3] it was 58%; in assay [4], 64.3%; in [5] it was 46.6%; in [6], 67.7%. Moreover, the growth is 50.5% in [7]; 66% in [8]; 75.4% in [9]; 77.8% in assay [10]; 67.7% in assay [11]; 71.1% in assay [12]. Further, the growth is 80.9% in [13]; 76.1% in [14]; 63.8% in [15]; 18.1% in assay [16]; 53.9% in assay [17]; 58.1% in [18]. Besides, the growth in [19] was 78.7%.

For `COc1ccc(OC)c(NC(=O)CCCCCCNC(=O)C(O)(O)C(F)(F)F)c1`, the growth in [1] is 34.9%; in [2], 19.4%; in assay [3] it was 24.9%; in assay [4] it was 61.6%; in assay [5], 1.79% (active); in [6] it was 55%. Further, the growth in assay [7] was 20.6%; in assay [8], 46%; in [9], 41.2%; in [10] it was 46.8%; in assay [11] it was 59.4%; in assay [12] it was 23.6%. Further, the growth in assay [13] is 56.1%; in assay [14] it was 41.8%; in assay [15], 51.4%; in [16] it was 16.6%; in assay [17], 13%; in assay [18], 32.3%. Moreover, the growth in assay [19] is 35.6%.

Consider `O=C(Nc1cccc(C(F)(F)F)c1)N1CCN(c2cc(-c3cn(-c4ccccc4)nc3-c3cccc(O)c3)ccn2)CC1`, for which the growth in [1] was 61.2%; in assay [2], 30.6%; in assay [3] it was 46.3%; in assay [4] it was 54%; in assay [5], 46.7%; in assay [6] it was 59.4%. Besides, the growth in [7] is 22.8%; in [8] it was 54.7%; in [9] it was 67.6%; in assay [10], 41.2%; in [11] it was 22.2%; in [12], 24.5%. The growth is 71.8% in assay [13]; 48.1% in [14]; 28.2% in assay [15]; 40.2% in assay [16]; 40% in [17]; 25.5% in assay [18]. Further, the growth in assay [19] was 55%.

Consider `Cc1cccc(N2CCN(C3=C(Cl)C(=O)c4ncccc4C3=O)CC2)c1`, for which the growth in assay [1] was 44.7%; in assay [2], 9.9% (active); in assay [3], 24.4%; in assay [4], 84.8%; in assay [5], 52.2%; in assay [6] it was 82.9%. Besides, the growth was 101% in assay [7]; 92.1% in assay [8]; 61.5% in assay [9]; 75.3% in assay [10]; 24.8% in assay [11]; 104% in [12]. Also, the growth in assay [13] is 84.3%; in assay [20], 79.5%; in assay [14] it was 85.2%; in assay [15] it was 72.9%; in [16], 95.2%; in [18] it was 24.2%. Also, the growth in assay [19] was 92.1%.

With `O=C(/C=C/c1cccc(Br)c1)c1cccc(OCCCCOc2cccc(C(=O)/C=C/c3cccc(Br)c3)c2)c1`, the growth in [1] was 109%; in assay [2], 90.1%; in assay [3], 98%; in assay [4], 101%; in assay [5], 105%; in [6] it was 99.9%. Also, the growth in assay [7] is 107%; in assay [8], 104%; in [9], 109%; in assay [10] it was 93.9%; in assay [11] it was 108%; in assay [12] it was 117%. Moreover, the growth in assay [13] is 96.8%; in assay [14] it was 105%; in [15] it was 104%; in assay [16] it was 99.4%; in assay [17], 98.3%; in assay [18], 96.6%. In assay [19], the growth was 110%.

In the case of `CCCC/C(=C\c1ccc(O)c(O)c1)C(=O)NC(Cc1ccccc1)C(=O)C(=O)NCCc1ccc(OC)cc1` (configuration not stated), the growth was 104% in [1]; 91.5% in assay [2]; 101% in [3]; 92.1% in assay [4]; 96% in [5]; 92% in assay [6]. Further, the growth in assay [7] was 97.8%; in assay [8], 91.6%; in [9] it was 100%; in assay [10] it was 95%; in assay [11], 93.4%; in assay [12] it was 105%. The growth is 86.9% in assay [13]; 103% in assay [14]; 94.4% in assay [15]; 98.9% in [16]; 86.6% in assay [17]; 89.4% in [18]. Besides, the growth in [19] is 102%.
